Results: the supplement of paper PMC4466140

These binders were tested against AgAbp1 (assay: SPOT peptide array binding signal intensity (averaged, normalized) (arbitrary units (background-subtracted, floor 0; scale differs between SH3 domains)); higher = stronger binding of the SH3 domain to the peptide).
Procedure, shortened: (§1)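 GST-SH3 fusions from four yeast species, purified on glutathione Sepharose, were incubated at 10 μg/ml overnight at 4°C on membranes of synthetic 15-mer peptides in which cysteines were replaced with serines. Binding signal is the normalized, background-subtracted spot intensity averaged over replicates, in domain-specific arbitrary units.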

| Binder | SPOT peptide array binding signal intensity |
| --- | --- |
| IFLRISINFPLNYPN | 76 |

These binders were tested against AgBbc1 in the same assay as above.
Procedure, shortened: as §1

| Binder | SPOT peptide array binding signal intensity |
| --- | --- |
| IFLRISINFPLNYPN | 233 |

These binders were tested against AgBem1-D1 in the same assay as above.
Procedure, shortened: as §1

| Binder | SPOT peptide array binding signal intensity |
| --- | --- |
| IFLRISINFPLNYPN | 952 |

What follows are binders tested against AgBzz1-D1 in the same assay as above.
Procedure, shortened: as §1

| Binder | SPOT peptide array binding signal intensity |
| --- | --- |
| IFLRISINFPLNYPN | 1120 |

Each binder was assayed against AgBzz1-D2 in the same assay as above.
Procedure, shortened: as §1

| Binder | SPOT peptide array binding signal intensity |
| --- | --- |
| IFLRISINFPLNYPN | 412 |

The binders below were run against AgCyk3 in the same assay as above.
Procedure, shortened: as §1

| Binder | SPOT peptide array binding signal intensity |
| --- | --- |
| IFLRISINFPLNYPN | 52.5 |

What follows are binders tested against AgFus1 in the same assay as above.
Procedure, shortened: as §1

| Binder | SPOT peptide array binding signal intensity |
| --- | --- |
| IFLRISINFPLNYPN | 4330 |

Each binder was assayed against AgHof1 in the same assay as above.
Procedure, shortened: as §1

| Binder | SPOT peptide array binding signal intensity |
| --- | --- |
| IFLRISINFPLNYPN | 218 |

These binders were tested against AgHse1 in the same assay as above.
Procedure, shortened: as §1

| Binder | SPOT peptide array binding signal intensity |
| --- | --- |
| IFLRISINFPLNYPN | 2460 |

Each binder was assayed against AgLsb1 in the same assay as above.
Procedure, shortened: as §1

| Binder | SPOT peptide array binding signal intensity |
| --- | --- |
| IFLRISINFPLNYPN | 68.8 |

These binders were tested against AgLsb4 in the same assay as above.
Procedure, shortened: as §1

| Binder | SPOT peptide array binding signal intensity |
| --- | --- |
| IFLRISINFPLNYPN | 2440 |

Each binder was assayed against AgMyo5 in the same assay as above.
Procedure, shortened: as §1

| Binder | SPOT peptide array binding signal intensity |
| --- | --- |
| IFLRISINFPLNYPN | 29.5 |

Each binder was assayed against AgNbp2 in the same assay as above.
Procedure, shortened: as §1

| Binder | SPOT peptide array binding signal intensity |
| --- | --- |
| IFLRISINFPLNYPN | 1630 |

Each binder was assayed against AgRvs167 in the same assay as above.
Procedure, shortened: as §1

| Binder | SPOT peptide array binding signal intensity |
| --- | --- |
| IFLRISINFPLNYPN | 162 |

What follows are binders tested against AgSho1 in the same assay as above.
Procedure, shortened: as §1

| Binder | SPOT peptide array binding signal intensity |
| --- | --- |
| IFLRISINFPLNYPN | 2150 |

Each binder was assayed against AgSla1-D1-D2 in the same assay as above.
Procedure, shortened: as §1

| Binder | SPOT peptide array binding signal intensity |
| --- | --- |
| IFLRISINFPLNYPN | 74.2 |

Each binder was assayed against AgSla1-D3 in the same assay as above.
Procedure, shortened: as §1

| Binder | SPOT peptide array binding signal intensity |
| --- | --- |
| IFLRISINFPLNYPN | 73.9 |

These binders were tested against CaAbp1-D1 in the same assay as above.
Procedure, shortened: as §1

| Binder | SPOT peptide array binding signal intensity |
| --- | --- |
| IFLRISINFPLNYPN | 448 |

Each binder was assayed against CaAbp1-D2 in the same assay as above.
Procedure, shortened: as §1

| Binder | SPOT peptide array binding signal intensity |
| --- | --- |
| IFLRISINFPLNYPN | 305 |

The binders below were run against CaBbc1 in the same assay as above.
Procedure, shortened: as §1

| Binder | SPOT peptide array binding signal intensity |
| --- | --- |
| IFLRISINFPLNYPN | 487 |

What follows are binders tested against CaBem1-D1 in the same assay as above.
Procedure, shortened: as §1

| Binder | SPOT peptide array binding signal intensity |
| --- | --- |
| IFLRISINFPLNYPN | 666 |

Each binder was assayed against CaBzz1-D1 in the same assay as above.
Procedure, shortened: as §1

| Binder | SPOT peptide array binding signal intensity |
| --- | --- |
| IFLRISINFPLNYPN | 1170 |

The binders below were run against CaBzz1-D2 in the same assay as above.
Procedure, shortened: as §1

| Binder | SPOT peptide array binding signal intensity |
| --- | --- |
| IFLRISINFPLNYPN | 821 |

Each binder was assayed against CaCyk3 in the same assay as above.
Procedure, shortened: as §1

| Binder | SPOT peptide array binding signal intensity |
| --- | --- |
| IFLRISINFPLNYPN | 107 |

These binders were tested against CaFus1 in the same assay as above.
Procedure, shortened: as §1

| Binder | SPOT peptide array binding signal intensity |
| --- | --- |
| IFLRISINFPLNYPN | 7820 |

The binders below were run against CaHof1 in the same assay as above.
Procedure, shortened: as §1

| Binder | SPOT peptide array binding signal intensity |
| --- | --- |
| IFLRISINFPLNYPN | 1.25 |

Each binder was assayed against CaHse1 in the same assay as above.
Procedure, shortened: as §1

| Binder | SPOT peptide array binding signal intensity |
| --- | --- |
| IFLRISINFPLNYPN | 1570 |

Each binder was assayed against CaLsb1 in the same assay as above.
Procedure, shortened: as §1

| Binder | SPOT peptide array binding signal intensity |
| --- | --- |
| IFLRISINFPLNYPN | 63.5 |

Each binder was assayed against CaLsb4 in the same assay as above.
Procedure, shortened: as §1

| Binder | SPOT peptide array binding signal intensity |
| --- | --- |
| IFLRISINFPLNYPN | 477 |

The binders below were run against CaMyo5 in the same assay as above.
Procedure, shortened: as §1

| Binder | SPOT peptide array binding signal intensity |
| --- | --- |
| IFLRISINFPLNYPN | 156 |

The binders below were run against CaNbp2 in the same assay as above.
Procedure, shortened: as §1

| Binder | SPOT peptide array binding signal intensity |
| --- | --- |
| IFLRISINFPLNYPN | 2110 |

The binders below were run against CaRvs167 in the same assay as above.
Procedure, shortened: as §1

| Binder | SPOT peptide array binding signal intensity |
| --- | --- |
| IFLRISINFPLNYPN | 750 |

These binders were tested against CaRvs167-3 in the same assay as above.
Procedure, shortened: as §1

| Binder | SPOT peptide array binding signal intensity |
| --- | --- |
| IFLRISINFPLNYPN | 1500 |

The binders below were run against CaSho1 in the same assay as above.
Procedure, shortened: as §1

| Binder | SPOT peptide array binding signal intensity |
| --- | --- |
| IFLRISINFPLNYPN | 2060 |

What follows are binders tested against CaSla1-D1-D2 in the same assay as above.
Procedure, shortened: as §1

| Binder | SPOT peptide array binding signal intensity |
| --- | --- |
| IFLRISINFPLNYPN | 602 |

These binders were tested against CaSla1-D3 in the same assay as above.
Procedure, shortened: as §1

| Binder | SPOT peptide array binding signal intensity |
| --- | --- |
| IFLRISINFPLNYPN | 1050 |

The binders below were run against ScAbp1 in the same assay as above.
Procedure, shortened: as §1

| Binder | SPOT peptide array binding signal intensity |
| --- | --- |
| IFLRISINFPLNYPN | 93.2 |

The binders below were run against ScBbc1 in the same assay as above.
Procedure, shortened: as §1

| Binder | SPOT peptide array binding signal intensity |
| --- | --- |
| IFLRISINFPLNYPN | 59.9 |

What follows are binders tested against ScBem1-D1 in the same assay as above.
Procedure, shortened: as §1

| Binder | SPOT peptide array binding signal intensity |
| --- | --- |
| IFLRISINFPLNYPN | 194 |

Each binder was assayed against ScBzz1-D1 in the same assay as above.
Procedure, shortened: as §1

| Binder | SPOT peptide array binding signal intensity |
| --- | --- |
| IFLRISINFPLNYPN | 558 |

What follows are binders tested against ScBzz1-D2 in the same assay as above.
Procedure, shortened: as §1

| Binder | SPOT peptide array binding signal intensity |
| --- | --- |
| IFLRISINFPLNYPN | 2990 |

What follows are binders tested against ScCyk3 in the same assay as above.
Procedure, shortened: as §1

| Binder | SPOT peptide array binding signal intensity |
| --- | --- |
| IFLRISINFPLNYPN | 127 |

Each binder was assayed against ScFus1 in the same assay as above.
Procedure, shortened: as §1

| Binder | SPOT peptide array binding signal intensity |
| --- | --- |
| IFLRISINFPLNYPN | 5050 |

These binders were tested against ScHof1 in the same assay as above.
Procedure, shortened: as §1

| Binder | SPOT peptide array binding signal intensity |
| --- | --- |
| IFLRISINFPLNYPN | 30.8 |

These binders were tested against ScHse1 in the same assay as above.
Procedure, shortened: as §1

| Binder | SPOT peptide array binding signal intensity |
| --- | --- |
| IFLRISINFPLNYPN | 3840 |

Each binder was assayed against ScLsb1 in the same assay as above.
Procedure, shortened: as §1

| Binder | SPOT peptide array binding signal intensity |
| --- | --- |
| IFLRISINFPLNYPN | 12.8 |

Each binder was assayed against ScLsb2 in the same assay as above.
Procedure, shortened: as §1

| Binder | SPOT peptide array binding signal intensity |
| --- | --- |
| IFLRISINFPLNYPN | 64 |

These binders were tested against ScLsb3 in the same assay as above.
Procedure, shortened: as §1

| Binder | SPOT peptide array binding signal intensity |
| --- | --- |
| IFLRISINFPLNYPN | 1490 |

What follows are binders tested against ScLsb4 in the same assay as above.
Procedure, shortened: as §1

| Binder | SPOT peptide array binding signal intensity |
| --- | --- |
| IFLRISINFPLNYPN | 396 |

What follows are binders tested against ScMyo3 in the same assay as above.
Procedure, shortened: as §1

| Binder | SPOT peptide array binding signal intensity |
| --- | --- |
| IFLRISINFPLNYPN | 32.5 |

What follows are binders tested against ScMyo5 in the same assay as above.
Procedure, shortened: as §1

| Binder | SPOT peptide array binding signal intensity |
| --- | --- |
| IFLRISINFPLNYPN | 114 |

What follows are binders tested against ScNbp2 in the same assay as above.
Procedure, shortened: as §1

| Binder | SPOT peptide array binding signal intensity |
| --- | --- |
| IFLRISINFPLNYPN | 2820 |

Each binder was assayed against ScPex13 in the same assay as above.
Procedure, shortened: as §1

| Binder | SPOT peptide array binding signal intensity |
| --- | --- |
| IFLRISINFPLNYPN | 516 |

Each binder was assayed against ScRvs167 in the same assay as above.
Procedure, shortened: as §1

| Binder | SPOT peptide array binding signal intensity |
| --- | --- |
| IFLRISINFPLNYPN | 223 |

These binders were tested against ScSho1 in the same assay as above.
Procedure, shortened: as §1

| Binder | SPOT peptide array binding signal intensity |
| --- | --- |
| IFLRISINFPLNYPN | 6350 |

What follows are binders tested against ScSla1-D1-D2 in the same assay as above.
Procedure, shortened: as §1

| Binder | SPOT peptide array binding signal intensity |
| --- | --- |
| IFLRISINFPLNYPN | 880 |

The binders below were run against ScSla1-D3 in the same assay as above.
Procedure, shortened: as §1

| Binder | SPOT peptide array binding signal intensity |
| --- | --- |
| IFLRISINFPLNYPN | 344 |

Each binder was assayed against SpAbp1-D1 in the same assay as above.
Procedure, shortened: as §1

| Binder | SPOT peptide array binding signal intensity |
| --- | --- |
| IFLRISINFPLNYPN | 211 |

These binders were tested against SpBbc1 in the same assay as above.
Procedure, shortened: as §1

| Binder | SPOT peptide array binding signal intensity |
| --- | --- |
| IFLRISINFPLNYPN | 238 |

What follows are binders tested against SpBzz1-D1 in the same assay as above.
Procedure, shortened: as §1

| Binder | SPOT peptide array binding signal intensity |
| --- | --- |
| IFLRISINFPLNYPN | 1240 |
